# Pf growth 48h – P. falciparum growth inhibition at 48 hours (one generation); P. falciparum luciferase growth in erythrocytes, 48 h; Potency, µM (doses to about 28.7 µM), without a hit: at the highest dose activity change, negative = inhibition, hits mostly inhibitors; 5.9% of 310,000 active; AID 504832; further: potency means the concentration at half of the fitted maximal effect; on the % scale 0 is the no-effect control and ±100 the full control effect
#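 In quantitative HTS format, infected erythrocytes bearing luciferase-reporter parasites were treated for a single generation at 37 C. Luminescence after adding detection reagent served as the growth measure.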
# CHX counter – affects cycloheximide protein synthesis inhibition readout, counter-screen; cell reporter, cycloheximide protein synthesis inhibition counterscreen; max response, %; AID 2314; 12% of 300,000 active; in the data active means max response mostly above about 13%, no sharp cut-off; inactive means mostly below about 14%; further: read at 38.3 µM for the half of the compounds with a filed dose; 0% is about no effect
# Pf growth 96h – P. falciparum growth inhibition at 96 hour, primary screen for plastid delayed-death inhibitors; P. falciparum luciferase reporter growth, 96 h; Potency, µM (titrated, usually from 28.7 µM), for the others: at the highest dose activity change, negative = inhibition, most hits filed as inhibitors; 6.9% of 320,000 active; further: potency means the concentration at half of the fitted maximal effect; on the % scale 0 is the no-effect control and ±100 the full control effect
#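 Luminescence readout: decreased luciferase signal marks inhibited growth of reporter-expressing P. falciparum in infected red cells (2% hematocrit, 0.05% parasitemia final), exposed to compound two generations (96 h, 37 C, 5% CO2).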
# Shiga inhibitor – blocks Shiga toxin action in Vero cells; Vero cells, Shiga toxin protein synthesis inhibition reporter; inhibition, % at 38.7 µM; 9.2% of 290,000 active; AID 2315; in the data active means inhibition mostly above about 28%, no sharp cut-off; inactive means mostly below about 43%; further: 0% is about no effect
# Starred values were filed as active, the others as inactive; u = inconclusive; x = not tested or not shown; [ ] = dose if it differs, or a comment. An excerpt weighted towards active compounds, which were near 21% of everything screened. Unless noted, the call rests on the fitted dose curve; in most records, active means well fitted inhibition curve with a large enough effect; inconclusive means small, poorly fitted or top-dose-only effect, or another doubt; inactive means no such curve, though single readings can be large or run the other way.
SMILES,Pf growth 48h,CHX counter,Pf growth 96h,Shiga inhibitor
Cc1cc(C(=O)c2cnc(/N=C/N(C)C)s2)cc(C)c1O,14%,2,19%,-5
Cc1ccccc1NC(=O)C1COc2ccccc2O1 (stereo not drawn),14%,0,53%,x
CNc1nnc(CSc2nc3ccccc3s2)s1,60%,22*,0%,84*
O=C(Nc1ccc(Cl)cc1)C1CCC(=O)N1Cc1ccccc1Cl (stereo not drawn),9.3µM*,-2,4.7µM*,-10
O=C1C2C3C=CC(C3)C2C(=O)N1CCc1ccccc1 (stereo not drawn),x,8,u,34
CC(C)c1ccccc1-n1c(-c2cccnc2)n[nH]c1=S,u,0,-36%,-4
OCc1ccc(-c2ccc(-c3ccc(CO)s3)o2)s1,x,53*,x,42*
COc1ccc(CCNC(=O)c2cc3c(C)nccc3[nH]c2=O)cc1OC,u,12,u,-10
Nc1c(N(Cc2ccco2)C(=O)COc2ccccc2F)c(=O)[nH]c(=O)n1Cc1ccccc1,u,x,-10%,x
CCN(CC)c1ccc(/C=N/OC(C)C(=O)Nc2ccc(C)cc2)cc1 (stereo not drawn),-3%,-2,12%,-14
O=C(NNc1ccc(C(F)(F)F)cc1[N+](=O)[O-])c1ccc(NS(=O)(=O)c2ccc(F)cc2)cc1,u,-3,8.3µM*,-6
CCOC(=O)/C(=N\Nc1ccc(Br)cc1)N1CC(C)OC(C)C1 (stereo not drawn),u,-4,3%,-5
Cc1cc(O)c(C(C)C)cc1NC(=O)c1ccc(Cl)cc1,u,2,u,11
CC(CNC(=O)c1cccnc1)NC(=O)c1cccnc1 (stereo not drawn),-6%,x,8%,x
Cc1ccc(SCCN2CCC(C)CCC2=O)cc1 (stereo not drawn),177%,29*,85%,38*
O=S(=O)(Nc1ccc(Cl)cn1)c1ccc(F)cc1,-6%,-1,u,2
CC(C)N1C(=O)NC(=O)C2(Cc3cc([N+](=O)[O-])ccc3N(C)C2c2ccccc2)C1=O (stereo not drawn),u,-3,12µM*,-12
CC[n+]1ccccc1/C=C/c1ccc(N(C)C)cc1,2.9µM*,-1,-16%,-10
NC(=O)C1CC2(NC(=O)NC2=O)c2cc(F)ccc2O1 (stereo not drawn),-2%,x,-15%,x
CN1CCN(c2ccccc2NC(=O)c2ccc([N+](=O)[O-])o2)CC1,u,12,40%,-14
C[C@@]12CCC=C[C@H]1[C@H](c1ccc(/C=C/c3ccccc3)cc1F)N(Cc1ccccc1)C2=O,12µM*,7,u,9
Cn1cccc1-c1nc2ccc(NC(=O)c3ccco3)cc2[nH]1,40%,44*,23%,56
CC(=O)c1ccc(NC(=O)CCc2nnc3ccc(N4CCCC4)nn23)cc1,14%,31*,15%,50*
N#CC1=C(N)Oc2c(ccc3cccnc23)C1c1cccnc1 (stereo not drawn),u,-1,x,3
Cc1ccc(S(=O)(=O)NNC(=O)c2ccc(NC(=O)C3CC3)cc2)cc1,17%,-2,u,-3
SMILES,Pf growth 48h,CHX counter,Pf growth 96h,Shiga inhibitor
CC(Oc1ccc(Cl)cc1)C(=O)N1CCN(C(=O)c2ccco2)CC1 (stereo not drawn),-23%,x,1%,x
COc1ccc(NC(=O)C2CCCN(c3cnccn3)C2)cc1 (stereo not drawn),-17%,14,u,-3
Cc1c(C)c2c(OCC(=O)NCc3ccncc3)cc3c(c2oc1=O)CCC(C)(C)O3,u,-2,2.9µM*,-9
CCn1c(NC(=O)c2cccc(Cn3cc(Cl)cn3)c2)nc2ccccc21,10µM*,8,u,36
O=C(CCC1CCCC1)NNC(=O)c1ccccc1O,u,x,36%,x
Cc1cccc(Cc2nnc(CCC(=O)N(C)CCc3ccccc3)o2)c1,-28%,48*,12µM*,61*
CC1CCCCN1CCNC(=O)c1ccc2c(=O)n(Cc3ccc(Cl)cc3)c(=S)[nH]c2c1 (stereo not drawn),3.7µM*,1,8%,-3
CCc1c(O)cc2n(c1=O)-c1ccc(Cl)cc1C2(C)C,12µM*,-1,-27%,5
CCOc1ccc2[nH]c(O)c(NC(C)=O)c2c1,10%,-3,1%,-5
Cc1cccc(NC(=O)C2CCCN(S(=O)(=O)c3cccs3)C2)c1C (stereo not drawn),-7%,-2,u,-6
Cc1ccc(NC(=O)C(=S)NCc2ccco2)cc1,76%,38*,92%,38
COc1cccc(NC(=O)CC(=O)c2ccc([N+](=O)[O-])cc2)c1,-13%,51*,36%,71*
CCc1nnc(NS(=O)(=O)c2ccc(N/C=C/C(=O)c3ccc(OC)cc3)cc2)s1,36%,51*,u,86*
O=C(NC(=S)Nc1ccccc1O)c1ccc(Cl)cc1Cl,27%,30*,16%,94*
Cc1ccc(S(=O)(=O)N2CCC(C(=O)OCc3ccc([N+](=O)[O-])cc3)CC2)cc1,27%,7,-12%,-14
CC1CCCC(NC(=O)CN2C(=O)NC(c3ccccc3)(c3ccccc3)C2=O)C1C (stereo not drawn),15µM*,x,u,x
CCCCCC1CC(CC(=O)Nc2nncs2)C(=O)O1 (stereo not drawn),-5%,1,7.4µM*,10
O=C1C=C(c2ccc(Cl)c(C(F)(F)F)c2)C[C@@H](c2ccc(Cl)cc2)C1,u,x,-1%,x
CCOc1ccc(-n2c(SCC(=O)Nc3ccc(OC)cc3)nc3c(c2=O)SCC3)cc1,10%,-5,50%,-12
Cc1cc2nc(C3CCN(Cc4nnnn4Cc4ccccc4)CC3)[nH]c2cc1C,u,-1,5.2µM*,-16
O=C(c1cc2c(s1)-c1ccccc1S(=O)(=O)C2)N1CCCC1,60%,6,51%,13
CCc1ccc(NC(=O)Nn2cnnc2)cc1,4%,17*,24%,24
COc1ccc(CNC(=O)CNC(=O)c2ccc(Br)o2)cc1OC,7%,14,14%,-22
CCCOC(=O)Nc1cc(OC)ccc1[N+](=O)[O-],34%,25*,-7%,23
CC(=O)NCCn1c(SCc2ccccc2F)nc2ccccc2c1=O,-4%,-4,u,-18
SMILES,Pf growth 48h,CHX counter,Pf growth 96h,Shiga inhibitor
OC[C@@H](O)C(O[C@@H]1O[C@@H](CO)[C@H](O)[C@H](O)[C@H]1O)[C@H](O)[C@@H](O)CO (stereo partly drawn),-23%,x,u,x
c1ccc(-c2cnnc(N3CCCCC3)n2)cc1,u,33*,u,112*
Cc1ccc(S(=O)(=O)N[C@@H](C)C(=O)N2CCC(C(=O)N[C@@H](Cc3ccccc3)C(=O)O)CC2)cc1,20%,-3,13%,14
Cc1ccc(-c2csc(NC(=O)C3CCN(S(=O)(=O)c4cccs4)CC3)n2)cc1,u,-3,12µM*,-3
CSc1nc(=O)n2cc(C)ccc2n1,20%,7,5%,18
CC1=Nc2cc(C(=O)O)ccc2Sc2ccc(C)cc21,-5%,20*,u,36
COC(=O)c1c(NC(=O)CN2C(=O)C(=O)N(CC(C)C)C2=O)sc(C)c1C,4%,-4,u,-17
Cc1nn2c(NCCN(C)C)c3c(nc2c1-c1ccccc1)CCCC3,u,-1,2.1µM*,1
COc1ccc(N2CCN(C(=O)COC(=O)c3ccc(-n4nc(C)cc4C)cc3)CC2)cc1,2%,x,-8%,x
Cc1ccc(-c2cnn(-c3ccccc3)c2N)cc1,232%,32*,412%,41*

# From PubChem BioAssay
